# Test results published in ChEMBL document CHEMBL3988442, “University of Dundee, Small-Polar-MMV Screening Library” (2021).
# Out of some 66,000 compounds screened, about 960 (1.5%) showed an effect of 50% or more. Many of the other results were omitted from the sample, so strong results are more common in it than they were.
# Test system: Trypanosoma brucei
# Assay: Trypanosoma brucei 72 hour study
# Format: functional, organism-based
# Set-up: scale not given: in the data most compounds retested in dose-response had high values
smiles,measurement,setting,value
CN(C)CCN1CCC2(CCN(C(=O)c3ccc(F)cc3)CC2)C1=O.O=C(O)C(F)(F)F,Percent Effect,"30.3 µM, […]",-18.87%
CS(=O)(=O)NCc1cnc2n1CCN(Cc1ccoc1)CC2.O=C(O)C(F)(F)F,Percent Effect,"30 µM, 30.03 µM",-17.96%
CC(C)(C)c1cn2c(n1)C(CNCc1ccccn1)CCC2 (stereo not drawn),Percent Effect,"30.3 µM, […]",52.9%
Cc1nc(C)c(CNCC2CCCn3ccnc32)s1 (stereo not drawn),Percent Effect,"30.3 µM, […]",-1.913%
Cc1cn2c(n1)C(CNCc1cccc3c1OCO3)CCC2 (stereo not drawn),Percent Effect,"30.3 µM, […]",8.746%
Cc1ccc(CNCC2CCCn3ccnc32)s1 (stereo not drawn),Percent Effect,"30.3 µM, […]",6.823%
Cn1cccc1CNCC1CCCn2cc(C(C)(C)C)nc21 (stereo not drawn),Percent Effect,"30.3 µM, […]",99.88%
CC(C)(C)c1ncc(CNCC2CCCn3ccnc32)s1 (stereo not drawn),Percent Effect,"30.3 µM, […]",9.708%
Cn1cccc1CNCc1nnc2n1CCCC2C(F)(F)F (stereo not drawn),Percent Effect,"30.3 µM, […]",-4.039%
CC(C)(C)c1cn2c(n1)C(CNCc1cnn3ccccc13)CCC2 (stereo not drawn),Percent Effect,"30.3 µM, […]",100%
Cc1cn2c(n1)C(CNCc1cnn3ccccc13)CCC2 (stereo not drawn),Percent Effect,"30.3 µM, […]",-7.399%
O=C(O)C(F)(F)F.O=C(c1cccc(Cl)c1)N1CC[C@H]2[C@H]1CCN2CC1CCOCC1,Percent Effect,"30 µM, 30.03 µM",13.39%
Cc1noc(C)c1CN1CCC2(CCN(Cc3cccc(F)c3)CC2)C1.O=C(O)C(F)(F)F.O=C(O)C(F)(F)F,Percent Effect,"30.3 µM, […]",-58.32%
Cc1ccc(CN(CCCn2ccnc2)Cc2cnn(C)c2)s1.O=C(O)CC(O)(CC(=O)O)C(=O)O,Percent Effect,"30.3 µM, […]",-61.1%
CNc1ncc2c(n1)CN(C1CC(C)(C)NC(C)(C)C1)C2=O,Percent Effect,"30.3 µM, […]",8.017%
CCCc1nc(NCCCO)c2c(n1)c(C)nn2CC,Percent Effect,"30 µM, 30.03 µM",38.76%
CCCc1nc(NCCc2ccccc2)c2c(n1)c(C)nn2CC,Percent Effect,"30.3 µM, […]",99.68%
CCn1c(NCc2ccccc2)nc2c(C)nn(C)c2c1=O,Percent Effect,"30.3 µM, […]",-7.911%
CCn1nc(C)c2nc(C)nc(NCCCn3cccn3)c21,Percent Effect,"30.3 µM, […]",-1.841%
CCn1nc(C)c2nc(C)nc(NCCc3ccccc3)c21,Percent Effect,"30.3 µM, […]",92.15%
CCCc1nc(NCCCn2cccn2)c2c(n1)c(C)nn2CC,Percent Effect,"30.3 µM, […]",10.65%
CCc1nc(NCCCn2cccn2)c2c(n1)c(C)nn2CC,Percent Effect,"30.3 µM, […]",-16.86%
CCn1nc(C)c2nc(C)nc(NCCc3ccc(C)cc3)c21,Percent Effect,"30.3 µM, […]",100.2%
Cc1nn(C)c2c(=O)n(C(C)C)c(NCCc3ccccc3)nc12,Percent Effect,"30.3 µM, […]",4.366%
CCn1nc(C)c2nc(C)nc(NC3CCCC3)c21,Percent Effect,"30 µM, 30.03 µM",-3.661%
CCn1nc(C)c2nc(C(C)C)nc(NCCc3ccc(O)cc3)c21,Percent Effect,"30.3 µM, […]",39.22%
CCCn1c(NCCc2ccccc2)nc2c(C)nn(C)c2c1=O,Percent Effect,"30.3 µM, […]",99.9%
COc1cccc(CN2C[C@@H]3CC[C@@](O)(c4ccccn4)[C@@H]3C2)c1OC.O=C(O)CC(O)(CC(=O)O)C(=O)O,Percent Effect,"30.3 µM, […]",-12.48%
CC(=O)N1[C@H](CN(C)C)C[C@@H]2CN(C(=O)Cc3cccs3)CC[C@@H]21.O=C(O)C(F)(F)F,Percent Effect,"30.3 µM, […]",-71.88%
Cn1cccc1C(=O)N[C@H]1CN(Cc2ccoc2)[C@@H]2CCCO[C@H]12.O=C(O)C(F)(F)F,Percent Effect,"30.3 µM, […]",-1.992%
Cc1cccc(CN2CCc3ncnc(NC4CCC4)c3CC2)n1.O=C(O)C(F)(F)F.O=C(O)C(F)(F)F,Percent Effect,"30 µM, 30.03 µM",-15.74%
Cc1cc(C(=O)N2CC[C@H]3C[C@H](c4ccncn4)O[C@@H]3C2)no1,Percent Effect,"30 µM, 30.03 µM",-17.17%
CN(Cc1cccnc1)Cc1cncc2c1CCN(Cc1ccoc1)C2.Cl.Cl.Cl,Percent Effect,"30.3 µM, […]",-64.05%
O=C(O)C(F)(F)F.c1cc(CN2C[C@H](OCC3CCOCC3)[C@H]3COC[C@H]32)co1,Percent Effect,"30.3 µM, […]",-13.64%
Cc1ccc(S(=O)(=O)N2CC[C@H]3CO[C@H](CN(C)C)[C@H]3C2)cc1.O=C(O)C(F)(F)F,Percent Effect,"30 µM, 30.03 µM",-6.145%
Cc1ccc(CN2CCC3(CC2)NC(=O)CC3c2ccncc2)cc1C.O=C(O)C(F)(F)F.O=C(O)C(F)(F)F (stereo not drawn),Percent Effect,"30 µM, 30.03 µM",-19.59%
Fc1ccc(-c2nc(CN3CCOC(Cn4cccn4)C3)co2)cc1 (stereo not drawn),Percent Effect,"30.3 µM, […]",15.69%
COc1cc(OC)cc(-c2cc(CN)nc3ccnn23)c1.Cl,Percent Effect,"30.3 µM, […]",0.9349%
Cc1ccc(CN2Cc3ccnn3CC(C(=O)NCC3CC3)C2)o1.O=C(O)C(F)(F)F.O=C(O)C(F)(F)F (stereo not drawn),Percent Effect,"30.3 µM, […]",-12.67%
Cc1cccc(-c2noc(CN3CCOC(Cn4cccn4)C3)n2)c1 (stereo not drawn),Percent Effect,"30.3 µM, […]",7.086%
CCCc1nc(NCCCOC)c2c(n1)c(C)nn2CC,Percent Effect,"30.3 µM, […]",88.3%
CCCc1nc(NCCOC)c2c(n1)c(C)nn2CC,Percent Effect,"30.3 µM, […]",-10.53%
CCCc1nc(NCCCOCC)c2c(n1)c(C)nn2CC,Percent Effect,"30.3 µM, […]",-18.63%
CCOc1ncccc1CNC(=O)NCC(O)c1ccccc1OC (stereo not drawn),Percent Effect,10 µM,-66.27%
COc1c(C)cc(CNCc2ccnc(N3CCOCC3)c2)cc1C.Cl,Percent Effect,"30.3 µM, […]",15.01%
same,Percent Effect,"10 mM, 10 mM as filed; unlikely as a test dose",-23.82%
COc1ccc(CNC(C)c2ccc(Cl)c(Cl)c2)c(OC)c1OC (stereo not drawn),Percent Effect,"30 µM, 30.03 µM",20.68%
Cc1cc2nc(-c3ccccc3)cc(NCC3CCS(=O)(=O)C3)n2n1 (stereo not drawn),Percent Effect,"30.3 µM, […]",6.285%
Cc1cc2nc(-c3ccccc3)cc(NCC3CCCOC3)n2n1 (stereo not drawn),Percent Effect,"30.3 µM, […]",87.98%
c1ccc(-c2cc(NCCCC3CCOC3)n3nccc3n2)cc1 (stereo not drawn),Percent Effect,"30.3 µM, […]",35.81%
COc1cccc(C(NCc2ccc(SC)cc2)c2nccn2C)c1 (stereo not drawn),Percent Effect,10 µM,-34.89%
CCOCC1CN(Cc2cccs2)Cc2nn(C)cc21.O=C(O)C(F)(F)F (stereo not drawn),Percent Effect,"30 µM, 30.03 µM",-3.631%
CCN(CC1CN(Cc2nc(C3CC3)no2)CCO1)c1cccnn1 (stereo not drawn),Percent Effect,"30 µM, 30.03 µM",37.04%
CSc1ccc(C(=O)N2CCCC(Nc3ccc(F)cc3)C2)cc1 (stereo not drawn),Percent Effect,"30 µM, 30.03 µM",63.86%
COC(=O)c1ccc(C(=O)N2CCCC(Nc3ccc(F)cc3)C2)cc1 (stereo not drawn),Percent Effect,"30 µM, 30.03 µM",-14.97%
Cc1ccc(C(=O)N2CCCC(Nc3ccc(F)cc3)C2)cc1 (stereo not drawn),Percent Effect,"30 µM, 30.03 µM",-28.83%
CN(C)C(=O)COC[C@]12COC[C@H]1CN(CCc1ccccc1)C2.O=C(O)C(F)(F)F,Percent Effect,"30.3 µM, […]",-48.5%
CCCc1nc(CNCC2CCCN2c2cccnn2)cs1 (stereo not drawn),Percent Effect,"30.3 µM, […]",34.1%
CN(Cc1coc(-c2ccccc2)n1)CC1CCCN1c1cccnn1 (stereo not drawn),Percent Effect,"30 µM, 30.03 µM",-1.174%
c1ccc(-c2nc(CNCC3CCCN3c3cccnn3)co2)cc1 (stereo not drawn),Percent Effect,"30.3 µM, […]",97.98%
Cc1nc(CNCC2CCCN2c2cccnn2)cs1 (stereo not drawn),Percent Effect,"30 µM, 30.03 µM",-9.671%
c1cnnc(N2CCCC2CNCc2csc(-c3ccco3)n2)c1 (stereo not drawn),Percent Effect,"30.3 µM, […]",17.07%
CCc1nc(CN2CCOC(CNc3cccnn3)C2)cs1 (stereo not drawn),Percent Effect,"30.3 µM, […]",-0.3167%
CC(C)c1nc(CN2CCOC(CNc3cccnn3)C2)cs1 (stereo not drawn),Percent Effect,"30.3 µM, […]",100.6%
CC(C)c1nc(CNCC2CCCN2c2cccnn2)cs1 (stereo not drawn),Percent Effect,"30.3 µM, […]",100.4%
CC(C)CCc1nc(CNCC2CCCN2c2cccnn2)cs1 (stereo not drawn),Percent Effect,"30.3 µM, […]",99.06%
Cc1nc(CN2CCOC(CNc3cccnn3)C2)cs1 (stereo not drawn),Percent Effect,"30 µM, 30.03 µM",-27.36%
c1ccc(-c2nnc(CNCC3CCCN3c3cccnn3)o2)cc1 (stereo not drawn),Percent Effect,"30 µM, 30.03 µM",-41.79%
CCc1nc(CNCC2CCCN2c2cccnn2)cs1 (stereo not drawn),Percent Effect,"30.3 µM, […]",4.558%
Cc1nn(C)c(N2CCOCC2)c1CNC1CCc2cc(F)ccc21.Cl (stereo not drawn),Percent Effect,"30.3 µM, […]",2.572%
O=C(c1ccccn1)N1CCCC(c2cc(C(F)F)n3ncnc3n2)C1 (stereo not drawn),Percent Effect,"30.3 µM, […]",-6.514%
CN(C)CCn1c2c(ccc1=O)CCN(C(=O)c1cccs1)CC2.O=C(O)C(F)(F)F,Percent Effect,"30.3 µM, […]",-37.11%
CC(C)NC(=O)CC1COC2(CCN(Cc3ccco3)CC2)C1 (stereo not drawn),Percent Effect,"30.3 µM, […]",-14.26%
Cn1ccc(C(=O)NC2CCC23CCN(Cc2ccc(F)cc2)CC3)c1.O=C(O)C(F)(F)F (stereo not drawn),Percent Effect,"30 µM, 30.03 µM",3.839%
CC(C)Nc1nc(N2CCCC2)nc2c1CCN(S(C)(=O)=O)CC2.O=C(O)C(F)(F)F.O=C(O)C(F)(F)F,Percent Effect,"30.3 µM, […]",-7.363%
CC(C)Nc1nc(N2CCCC2)nc2c1CN(S(C)(=O)=O)CC2,Percent Effect,"30.3 µM, […]",-6.542%
CC(C)Nc1nc(N2CCCC2)nc2c1CN(c1ncc(F)cn1)CC2,Percent Effect,"30.3 µM, […]",99.94%
CCN1CCc2nc(N3CCOCC3)nc(NC(C)C)c2C1,Percent Effect,"30.3 µM, […]",-20.31%
CC(C)CCN1CCc2nc(N3CCOCC3)nc(NC(C)C)c2C1,Percent Effect,"30.3 µM, […]",99.5%
CCC(C)N1CCc2nc(N3CCCC3)nc(NC(C)C)c2C1 (stereo not drawn),Percent Effect,"30.3 µM, […]",80.67%
CCCN1CCc2nc(N3CCOCC3)nc(NC(C)C)c2C1,Percent Effect,"30.3 µM, […]",-24.43%
CC(C)Nc1nc(N2CCCC2)nc2c1CN(C)CC2,Percent Effect,"30.3 µM, […]",-8.686%
COCCC(=O)N1CCc2nc(N3CCOCC3)nc(NC(C)C)c2C1,Percent Effect,"30.3 µM, […]",-26.7%
CC(C)CC(=O)N1CCc2nc(N3CCOCC3)nc(NC(C)C)c2C1,Percent Effect,"30 µM, 30.03 µM",21.8%
CC(C)Nc1nc(N2CCOCC2)nc2c1CN(CC(=O)N(C)C)CC2,Percent Effect,"30 µM, 30.03 µM",-12.25%
CC(C)Nc1nc(N2CCCC2)nc2c1CN(C(C)C)CC2,Percent Effect,"30 µM, 30.03 µM",99.66%
COc1ccc(Oc2cc(CN)ccn2)cc1,Percent Effect,"30 µM, 30.03 µM",-27.14%
O=C1N(c2ccsc2)CCC12CCCN(c1ncc(F)cn1)C2 (stereo not drawn),Percent Effect,"30.3 µM, […]",6.515%
CC(C)(C)n1ncc(NCCc2ccccc2C(F)(F)F)c(Cl)c1=O,Percent Effect,"30 µM, 30.03 µM",-22.16%
COC(C)(C)C(=O)N1CCC(c2cc(CN(C)C)n(C)n2)CC1.Cl,Percent Effect,"30.3 µM, […]",-10.49%
Cc1ccc(CN2Cc3c(cnn3C)C(COCC3CC3)C2)s1 (stereo not drawn),Percent Effect,"30 µM, 30.03 µM",38.62%
CC(C)=CCN1C(=O)[C@H]2CC[C@@H]1CN(C(=O)CCc1nc(Cl)n[nH]1)C2,Percent Effect,"30 µM, 30.03 µM",-4.584%
COC(=O)CN1CC2(CCNCC2)COc2ccccc2S1(=O)=O.O=C(O)C(F)(F)F,Percent Effect,"30 µM, 30.03 µM",-19.66%
Br.CCOc1ccc(Br)cc1C1CCCN1 (stereo not drawn),Percent Effect,"30 µM, 30.03 µM",-44.26%
CC(C)OCCCN(CC(=O)N1CCNCC1)C(=O)c1ccc(F)cc1.O=C(O)C(F)(F)F,Percent Effect,"30 µM, 30.03 µM",-6.979%
Cc1nc(CN2CCc3nc(N4CCCC4)nc(NC(C)C)c3C2)cs1,Percent Effect,"30 µM, 30.03 µM",98.38%
CC(C)Nc1nc(N2CCOCC2)nc2c1CN(Cc1ccoc1)CC2,Percent Effect,"30 µM, 30.03 µM",8.067%
Cc1nc(CN2CCc3nc(NC(C)C)nc(C)c3C2)cs1,Percent Effect,"30 µM, 30.03 µM",1.176%
